Source: PubChem (Broad Institute)
MITF act: activators of MITF-driven TRPM1 promoter activity in SK-MEL-5 cells. SK-MEL-5 TRPM1-promoter luciferase, 24 h; % of positive control, neutral wells = 0. activation, % at 12.5 µM. 300,000 tested, 0.75% active. AID 588334;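 active = mean activation of at least 80% with every replicate also reaching 80%; inconclusive = mean reaches 80% but some replicate falls short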
esBAF inh: SWI/SNF esBAF complex inhibition; mouse ES cells, Bmi1-luciferase knock-in reporter, 24 h; 100% = twice the neutral-well signal; reporter increase, % at 12.5 µM; 350,000 tested, 2% active; in the data active = activation above about 40%; inconclusive = no clear call, values can overlap the other calls;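 also: a rise in the Bmi1 reporter signal indicates esBAF inhibition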
HSF1 activator: increases HSF-1 driven luciferase reporter signal; NIH3T3-HGL HSF-1 luciferase reporter, MG132, 8 h; 100% = twice DMSO control signal; activation, % at 9 µM; 300,000 tested, 1.7% active;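 active = mean replicate activation of at least 50% with a set share of replicates each reaching 50%; inconclusive = only one of those two conditions met; inactive = mean below 50% and too few replicates reaching it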
HSF1 inhib: HSF1 inhibition | NIH3T3-HGL HSE-luciferase, MG132-induced, luminescence 8 h; active compounds read low | activity change, negative = inhibition, % at 7.5 µM (by protocol) | 300,000 tested, 0.77% active | AID 2098;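 active = more than half of replicate wells show activity change below -50%, luminescence cut by over half; inconclusive = some wells, but at most half, below -50%; inactive = no replicate well below -50%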;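 also: luciferase reports HSF-1 transcriptional activity via heat shock element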
Wnt bcat act: Wnt/beta-catenin pathway activation | 300,000 tested, 1.2% active | activation, % at 9.35 µM | Wnt/beta-catenin reporter cell assay, activator, plate reader; in the data active = activation above about 30%, passing the limit was not always enough; inconclusive = no clear call, values can overlap the other calls
Of the large screens only hits and unclear results are named; the others gave an inactive call. Only some compounds are listed: those with a hit (about 3.8% of all), similar ones and a draw of the others.

COc1ccc(NC(=O)Nc2ccc3c(c2)CC(=O)N([C@@H](C)CO)C[C@@H](C)[C@@H](CN(C)Cc2ccc(C(=O)O)cc2)O3)cc1	none (no result: MITF act, HSF1 activator, HSF1 inhib, Wnt bcat act)
CCOC(=O)c1ccc(Nc2ncnc3ccccc23)cc1	none
C[C@H](CO)N1C[C@H](C)[C@H](CN(C)S(=O)(=O)c2ccccc2)Oc2ccc(NC(=O)Nc3ccccc3)cc2C1=O	none (no result: MITF act, HSF1 activator, HSF1 inhib, Wnt bcat act)
CCCNC(=O)Nc1nc2ccccc2s1	MITF act 126, Wnt bcat act inconclusive (no result: esBAF inh)
COc1ccc(/C=c2\s/c(=C\C(=O)C(C)(C)C)[nH]c2=O)cc1O	HSF1 activator 63.8
COc1ccc(NC(=O)N(C)C[C@@H]2Oc3c(NC(=O)Nc4c(C)noc4C)cccc3C(=O)N([C@H](C)CO)C[C@@H]2C)cc1	none (no result: MITF act, HSF1 activator, HSF1 inhib, Wnt bcat act)
Cc1nn(CCOc2ccccc2)c(=O)n1-c1c(F)cccc1F	esBAF inh inconclusive, Wnt bcat act 60 (no result: MITF act)
COCCCNC(=O)CNC(=O)c1nn(-c2ccc(OC)cc2OC)c(=O)c2ccccc12	none (no result: esBAF inh)
CN1C(=O)c2cc(NC(=O)C3CCCC3)ccc2OC[C@H]2O[C@@H](CC(=O)NCC(F)(F)F)CC[C@@H]21	none (no result: MITF act, HSF1 activator, HSF1 inhib, Wnt bcat act)
COc1ccccc1NC(=O)Cn1c(=O)c(N(C)C)c(N)n(C)c1=O	HSF1 inhib -71 (no result: esBAF inh)
O=C(c1ccc(S(=O)(=O)N2CCCC2)cc1)N1CCN(S(=O)(=O)c2cccc(F)c2)CC1	none
COc1ccc(-n2c(=S)[nH]c3cc(C(=O)Nc4ccc(C)c(F)c4)ccc3c2=O)c(OC)c1	none
COc1cc(Cl)c(C)cc1NC(=O)c1ccc2c(SCC(=O)O)c3c(nc2c1)CCCC3	none (no result: esBAF inh)
O=C(NCc1ccc(Cl)cc1Cl)Nc1ccccc1	HSF1 activator 71, Wnt bcat act 46 (no result: esBAF inh)
CC(C)=CC(=O)Nc1ccc(Br)cc1	MITF act 107, esBAF inh 66
CC(C)n1cnnc1SCC(=O)Nc1ccc(N2CCCCC2)cc1	none
Cc1csc(SCC(=O)Nc2nc3ccccc3s2)n1	esBAF inh 47 (no result: MITF act)
CC(C)c1cn(CC[C@H]2CC[C@H](NS(=O)(=O)c3ccccc3)[C@@H](CO)O2)nn1	none (no result: MITF act, HSF1 activator, HSF1 inhib, Wnt bcat act)
CC(=O)Nc1ccccc1C(=O)C(=O)Nc1ccccc1	esBAF inh 35
Cc1cc(OCCN2CCOCC2)ccc1Cl	esBAF inh 43
Cn1c(SCc2cccc(C(F)(F)F)c2)nnc1-c1ccco1	HSF1 activator 58.7 (no result: MITF act)
O=C(c1ccc2c(=O)n(Cc3ccccc3Cl)c(=S)[nH]c2c1)N1CCOCC1	none
CCOC(=O)c1cccc(NC(=O)c2cccs2)c1	none (no result: Wnt bcat act)
COc1ccccc1-c1cn(CC[C@@H]2CC[C@H](NC(=O)NC(C)C)[C@@H](CO)O2)nn1	none (no result: MITF act, HSF1 activator, HSF1 inhib, Wnt bcat act)
N#CCNC(=O)c1cccn1-c1ncc(C(F)(F)F)cc1Cl	Wnt bcat act 38
O=C(Nc1cccnc1)c1ccc(COc2ccccc2Br)o1	none (no result: Wnt bcat act)
C[C@H]1CN([C@@H](C)CO)S(=O)(=O)c2ccc(C#Cc3ccccc3)cc2O[C@H]1CN(C)S(C)(=O)=O	none (no result: MITF act, HSF1 activator, HSF1 inhib, Wnt bcat act)
CC1CCN(c2oc(-c3ccccc3Cl)nc2C#N)CC1	MITF act 94, esBAF inh 53
CO[C@H]1CN(C)C(=O)c2ccc(NC(=O)c3ccc(F)cc3)cc2OC[C@@H](C)N(C)C[C@H]1C	none (no result: MITF act, HSF1 activator, HSF1 inhib, Wnt bcat act)
COCC(=O)N(C)C[C@@H]1Oc2ncc(-c3ccccc3OC)cc2C(=O)N([C@@H](C)CO)C[C@H]1C	none (no result: MITF act, HSF1 activator, HSF1 inhib, Wnt bcat act)
CC(=O)Nc1ccc(Cc2ccncc2)cc1	HSF1 inhib -69 (no result: esBAF inh, Wnt bcat act)
C[C@H]1CN([C@@H](C)CO)C(=O)c2cc(-c3ccccc3)cnc2O[C@@H]1CN(C)C(=O)NC1CCCC1	none (no result: MITF act, HSF1 activator, HSF1 inhib, Wnt bcat act)
Brc1ccccc1OCCCn1cnc2ccccc21	MITF act 92, esBAF inh 48, HSF1 activator 61
O=C(C[C@H]1CC[C@@H]2[C@H](COC[C@@H](O)CN2CCC(F)(F)F)O1)NCc1ccc(Oc2ccccc2)cc1	none (no result: MITF act, HSF1 activator, HSF1 inhib, Wnt bcat act)
COc1cc(SC)ccc1C(=O)Nc1ccccc1C#N	esBAF inh 43
CCc1nnc(NC(=O)c2ccc(COc3ccc(C)cc3)o2)s1	none
CC(=O)OCc1nc2ccccc2s1	esBAF inh 43, Wnt bcat act inconclusive
O=C(C[C@H]1C=C[C@@H](NC(=O)c2cccc(F)c2)[C@H](CO)O1)NCCN1CCCC1	none (no result: MITF act, HSF1 activator, HSF1 inhib, Wnt bcat act)
O=C(/C=C/NNC(=O)c1ccc(Cl)cc1)c1ccccc1	none (no result: esBAF inh)
C#CCNC(=O)c1cccn1-c1ncc(C(F)(F)F)cc1Cl	none (no result: esBAF inh)
CCCN1C[C@@H](C)[C@@H](OC)CN(C)C(=O)c2ccc(NC(=O)c3ccccc3)cc2OC[C@@H]1C	none (no result: MITF act, HSF1 activator, HSF1 inhib, Wnt bcat act)
COc1ccccc1-c1ccc2n(c1=O)C[C@H]1[C@H](CO)[C@@H](C(=O)N(C)C)N(C(=O)c3cccnc3)[C@@H]21	none (no result: MITF act, HSF1 activator, HSF1 inhib, Wnt bcat act)
COc1cc(/C=N/OCC(=O)NC23CC4CC(CC(C4)C2)C3)ccc1OCc1ccccc1	esBAF inh 62
Cc1ccc(CNC(=O)Nc2ccccc2)cc1	MITF act inconclusive, esBAF inh 46
Cc1cc(C)cc(NC(=S)Nc2cccc3cnccc23)c1	none (no result: esBAF inh, HSF1 activator, HSF1 inhib)
Cc1noc(C)c1NC(=O)Nc1ccc2c(c1)C(=O)N([C@H](C)CO)C[C@H](C)[C@H](CN(C)C(=O)Nc1c(C)noc1C)O2	none (no result: MITF act, HSF1 activator, HSF1 inhib, Wnt bcat act)
CCNC(=O)[C@H]1[C@H](CO)[C@H]2Cn3c(ccc(-c4ccccc4F)c3=O)[C@@H]1N2Cc1cccnc1	none (no result: MITF act, HSF1 activator, HSF1 inhib, Wnt bcat act)
Cc1cc(C)cc(NC(=O)c2ccc3c(c2)CCN3S(C)(=O)=O)c1	none
Cc1nc(-c2ccc(Cl)cc2)sc1C1(C)CC(c2ccccc2Br)=NO1 (stereo unspecified)	none (no result: esBAF inh)
CCCNC(=O)N1C[C@H](O)COC[C@@H]2O[C@H](CC(=O)N[C@H]3CCN(Cc4ccccc4)C3)CC[C@H]21	none (no result: MITF act, HSF1 activator, HSF1 inhib, Wnt bcat act)
COC(=O)c1c(-c2ccccc2)csc1NC(=O)c1ccco1	MITF act 105, esBAF inh 98, HSF1 activator 74 (no result: Wnt bcat act)
CCC(COC)NC(=O)CCc1nnc(Cc2cccc(C(F)(F)F)c2)o1 (stereo unspecified)	HSF1 activator 54.2
O=C(C[C@H]1C=C[C@H](NC(=O)Nc2cc(F)ccc2F)[C@H](CO)O1)Nc1ccc(-c2ccccc2)cc1	none (no result: MITF act, HSF1 activator, HSF1 inhib, Wnt bcat act)
CC(C)CNS(=O)(=O)c1ccc(C(=O)Nc2ccc3c(c2)OCCO3)cc1	esBAF inh 91 (no result: Wnt bcat act)
Cc1cccc(C(=O)OCC(=O)c2ccc3c(c2)OCO3)c1O	MITF act 119, HSF1 activator 66, Wnt bcat act 57
CCOC(=O)c1sc(NC(=O)Nc2cccc(Cl)c2)cc1C	Wnt bcat act 35 (no result: esBAF inh)
Cc1ccc(OCc2nnc(SCC(=O)Nc3cccc4ccccc34)n2-c2ccccc2)cc1	HSF1 activator 73.4
CCC(CNc1cc(OC)cc2cccnc12)NC1CCCCC1 (stereo unspecified)	HSF1 inhib -76 (no result: esBAF inh)
CN1[C@@H]2c3ccc(C4=CCCCC4)c(=O)n3C[C@@H]2[C@@H](CO)[C@@H]1C(=O)NCc1ccccc1	none (no result: MITF act, HSF1 activator, HSF1 inhib, Wnt bcat act)
O=C(NCCc1ccccc1)c1ccc2c(c1)OCCO2	HSF1 inhib -66
COc1cc(/C=N/O)ccc1OCc1ccc(C(=O)O)cc1	HSF1 inhib -77 (no result: esBAF inh)
C[C@@H](NC(=O)C[C@@H]1C=C[C@@H](NC(=O)Nc2ccc3c(c2)OCO3)[C@H](CO)O1)c1ccccc1	none (no result: MITF act, HSF1 activator, HSF1 inhib, Wnt bcat act)
